Records with an inconclusive call do not appear. Activity calls are given as the source filed them. Unless noted, calls follow the shape of the dose curve; as a rule, active = well fitted curve in the direction sought with a large enough effect in the repeat runs; inconclusive = weak or mixed curves; inactive = no such curve, though single readings can be large; an effect the other way counts as inactive or inconclusive.
Columns and labels:
[1] = molecular target: Estrogen receptor beta (Homo sapiens) (UniProt Q92731); assay: qHTS assay to identify small molecule agonists of the estrogen receptor beta (ER-beta) signaling pathway (AID 1259377; active = well fitted activation curve with a large enough effect in the signal ratio in the repeat runs, not every such curve was filed as active; the % refers to the signal ratio)
Procedure, shortened: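 Screening used GripTite ER-beta-UAS-bla cells held in 2% charcoal-stripped FBS medium. After overnight (16 hr) compound incubation at 37C, beta-lactamase activity was detected with a FRET substrate by fluorescence.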

[2] = molecular target: Estrogen receptor beta (Homo sapiens) (UniProt Q92731); assay: qHTS assay to identify small molecule antagonists of the estrogen receptor beta (ER-beta) signaling pathway (AID 1259378; active = well fitted inhibition curve with a large enough effect in the signal ratio in the repeat runs, not every such curve was filed as active; the % refers to the signal ratio)
Procedure, shortened: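 ER-beta-UAS-bla HEK293T cells in 2% charcoal-stripped FBS medium treated with compound plus 1nM final 17-beta-estradiol for 16 hr at 37C. Beta-lactamase reporter read by FRET substrate fluorescence after 2 hours at room temperature.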

[3] = qHTS assay to identify small molecule agonists of the androgen receptor (AR) signaling pathway in the presence of an antagonist - cell viability counter screen (AID 1259379);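 also: MDA-kb2 human breast cancer cells carrying an MMTV luciferase reporter; series mostly up to about 92 µM; nearly all actives have a fitted effect of over 25% in size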
Procedure, shortened: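 Seed MDA-kb2 at 3,000 cells/well; incubate 5 hr, 37C, 0% CO2. Add nilutamide to 3.0uM final, then pin compounds at 15 concentrations. Incubate 16 hr. Add CellTiter-Fluor at 15 hr, read fluorescence after 1 hr.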

[4] = molecular target: Androgen receptor (Homo sapiens) (UniProt P10275); assay: qHTS assay to identify small molecule agonists of the androgen receptor (AR) signaling pathway in the presence of an antagonist (AID 1259381; calls by dose curve; also: nearly all actives have a fitted effect of over 15% in size)
Procedure, shortened: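 Test compounds at 15 concentrations were incubated for 16hr with MDA-kb2 reporter cells in presence of 3.0uM nilutamide (final). Signal: ONE-Glo luciferase luminescence.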

[5] = qHTS assay to identify small molecule antagonists of the estrogen receptor beta (ER-beta) signaling pathway - cell viability counter screen (AID 1259382); also: series mostly up to about 92 µM; nearly all actives have a fitted effect of over 55% in size
Procedure, shortened: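 In this multiplexed counter screen, cells were seeded at 2,000 per well in medium with 2% charcoal-stripped FBS and incubated 6 hr before compound and 1nM final E2 were added. Sixteen hours later, ATP-based luminescence reported viability.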

[6] = qHTS assay to identify small molecule agonists or antagonists of the thyroid stimulating hormone receptor (TSHR) signaling pathway - wild type cell line counter screen (AID 1259384; calls by dose curve)
Procedure, shortened: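 Wild-type Hek293 cells, 800/well, 18 h at 37C, then compound with Ro20-1724 for 30 min RT. cAMP by HTRF (cAMP-d2/anti-cAMP cryptate), 1 h RT, fluorescence read. 15 concentrations, triplicates.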

[7] = molecular target: Thyrotropin receptor (Homo sapiens) (UniProt P16473); assay: qHTS assay to identify small molecule antagonists of the thyroid stimulating hormone receptor (TSHR) signaling pathway (AID 1259385; calls by dose curve; also: nearly all actives have a fitted effect of over 20% in size)
Procedure, shortened: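 TSHR-HEK293 cells (800/well) plated 18 h, then compounds with Ro20-1724 and TSH at 1.5 ng/mL final, 30 min at room temperature. cAMP quantified by HTRF (cAMP-d2/anti-cAMP-cryptate, 1 h); 15 concentrations in triplicate.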

[8] = qHTS assay to identify small molecule agonists of the estrogen receptor alpha (ER-alpha) signaling pathway in the presence of an antagonist - cell viability counter screen (AID 1259386);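 also: cells exposed to compounds for 22 h at 37 °C before the viability read; nearly all actives have a fitted effect of over 30% in size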; also: potency is read from the fitted curve at half-maximal effect
Procedure, shortened: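 Viability counter screen using VM7Luc4E2 (full-length ER-alpha, four ERE-luciferase). The cells were treated with compounds alongside ICI-182,780 10.0nM for 22hr, and live-cell protease fluorescence was quantified with CellTiter-Fluor.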

[9] = molecular target: Progesterone receptor (Homo sapiens) (UniProt P06401); assay: qHTS assay to identify small molecule agonists of the progesterone receptor (PR) signaling pathway (AID 1346784; calls by dose curve; also: nearly all actives have a fitted effect of over 30% in size)
Procedure, shortened: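 Seed PR-UAS-bla HEK 293T cells (2% charcoal-stripped FBS), incubate 6 hr at 37C; add compounds in DMSO, 16 hr at 37C; add LiveBLAzer B/G substrate, 2 hr RT; read fluorescence intensity.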

[10] = molecular target: Progesterone receptor (Homo sapiens) (UniProt P06401); assay: qHTS assay to identify small molecule antagonists of the progesterone receptor (PR) signaling pathway (AID 1346795; active = well fitted inhibition curve with a large enough effect in the signal ratio in the repeat runs, not every such curve was filed as active; the % refers to the signal ratio; also: potency is read from the fitted curve at half-maximal effect)
Procedure, shortened: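 Screening used a GripTite HEK293T line with PR-responsive UAS-beta-lactamase. Cells were challenged with compound in the presence of 1 nM R5020 final for 16 hr at 37C; B/G FRET substrate, 2 hr room temperature, fluorescence.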

[11] = qHTS assay to identify small molecule antagonists of the progesterone receptor (PR) signaling pathway - cell viability counter screen (AID 1346798); also: series mostly up to about 92 µM; nearly all actives have a fitted effect of over 50% in size
Procedure, shortened: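 Measures cytotoxicity in parallel with the PR antagonist reporter read: HEK293T PR-UAS-bla cells get compound and R5020 for 16 hr, and remaining viable cells are quantified by CellTiter-Glo luminescence.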

[12] = qHTS assay to identify small molecule antagonists of the TGF-beta/Smad signaling pathway - cell viability counter screen (AID 1346824); also: nearly all actives have a fitted effect of over 50% in size
Procedure, shortened: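 SBE-bla HEK 293T cells, incubated overnight, then compound plus 0.25 ng/mL TGF-beta1 (stock added) for 5 hr at 37 C. Viability was read in the same wells by CellTiter-Glo luminescence after 30 min at room temperature.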

[13] = qHTS assay to identify small molecule agonists of the TGF-beta/Smad signaling pathway - cell viability counter screen (AID 1346829); also: top concentration of the series differs between compounds; nearly all actives have a fitted effect of over 45% in size
Procedure, shortened: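 Luminescence from CellTiter-Glo, read after a 30 min room-temperature incubation, gives cell viability of SBE-bla HEK 293T cells treated 5 hr with compounds at 37 C.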

[14] = qHTS assay to identify small molecule agonists of the TGF-beta/Smad signaling pathway (AID 1346859; active = well fitted activation curve with a large enough effect in the signal ratio in the repeat runs, not every such curve was filed as active; the % refers to the signal ratio; also: series mostly up to about 77 µM)
Procedure, shortened: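 Beta-lactamase reporter activity downstream of Smad binding elements was measured in stably transfected HEK 293T cells; compounds were incubated for 5 hr, substrate for 2 hr at room temperature.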

[15] = molecular target: Thyrotropin-releasing hormone receptor (Homo sapiens) (UniProt P34981); assay: qHTS assay to identify small molecule antagonists of the thyrotropin-releasing hormone receptor (TRHR) signaling pathway (AID 1346877; active = well fitted inhibition curve with a large enough effect in the repeat runs, not every such curve was filed as active; also: series mostly up to about 51 µM)
Procedure, shortened: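 Following an 18 h incubation at 37 °C and a 2 h calcium dye load, TRHR-HEK293 cells were exposed to compound (5 min, room temperature) and challenged with TRH, 1 nM final.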

[16] = molecular target: Thyrotropin-releasing hormone receptor (Homo sapiens) (UniProt P34981); assay: qHTS assay to identify small molecule agonists of the thyrotropin-releasing hormone receptor (TRHR) signaling pathway (AID 1346891; calls by dose curve;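 also: HEK293 cells expressing TRHR with calcium dye readout; series mostly up to about 58 µM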)
Procedure, shortened: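 Overnight-plated (18 h, 37 °C, 5% CO2) TRHR-Hek293 cells; 2 h calcium dye at 37 °C; compound in DMSO; 3-min kinetic fluorescence read.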

[17] = qHTS assay to identify small molecule agonists of the estrogen receptor beta (ER-beta) signaling pathway - cell viability counter screen (AID 1259380); also: nearly all actives have a fitted effect of over 30% in size
Procedure, shortened: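 CellTiter-Glo read, 30 min RT, same wells as bla assay; cells ER-beta-UAS-bla HEK293T; 16 hr compound, 37C; medium 2% charcoal-stripped FBS.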

[18] = molecular target: Estrogen receptor (Homo sapiens) (UniProt P03372); assay: qHTS assay to identify small molecule agonists of the estrogen receptor alpha (ER-alpha) signaling pathway in the presence of an antagonist (AID 1259383; calls by dose curve; also: top concentration of the series differs between compounds; nearly all actives have a fitted effect of over 15% in size)
Procedure, shortened: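 Stably transfected VM7Luc4E2 reporter cells, kept 5 days in charcoal-stripped serum, received ICI-182,780 at 10.0nM final before compound addition. Following 22hr incubation at 37C and 5% CO2, luciferase signal was read by luminescence.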

[19] = qHTS assay to identify small molecule agonists of the progesterone receptor (PR) signaling pathway - cell viability counter screen (AID 1346799; calls by dose curve; also: nearly all actives have a fitted effect of over 45% in size)
Procedure, shortened: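 Using the same plates as the PR reporter screen, HEK293T PR-UAS-bla cells received compounds for 16 hr at 37C and were then lysed with CellTiter-Glo; luminescence was read 30 min later at room temperature.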

[20] = qHTS assay to identify small molecule antagonists of the sonic hedgehog signaling (Shh) pathway (AID 1259369; calls by dose curve; also: nearly all actives have a fitted effect of over 45% in size)
Procedure, shortened: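 For antagonist detection, the reporter line received test compounds together with conditioned medium, incubated 24hr at 37 C, 5% CO2, then luminescence was recorded following 30min room-temperature luciferase reagent incubation.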

Measured: Potency

Chain of Thyrotropin-releasing hormone receptor (Homo sapiens) (P34981 whole entry, looked up): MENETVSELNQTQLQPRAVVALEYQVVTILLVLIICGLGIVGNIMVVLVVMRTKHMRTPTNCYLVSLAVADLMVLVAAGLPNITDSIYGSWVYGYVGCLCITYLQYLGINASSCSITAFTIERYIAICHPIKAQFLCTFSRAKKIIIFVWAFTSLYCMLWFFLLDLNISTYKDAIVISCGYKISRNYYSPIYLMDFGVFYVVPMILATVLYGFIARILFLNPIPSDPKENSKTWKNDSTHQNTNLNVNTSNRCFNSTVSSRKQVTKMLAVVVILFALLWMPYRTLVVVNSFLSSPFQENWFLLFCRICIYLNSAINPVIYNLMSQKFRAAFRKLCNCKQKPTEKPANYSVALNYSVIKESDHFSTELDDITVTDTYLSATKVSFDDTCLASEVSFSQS
Chain of Thyrotropin receptor (Homo sapiens) (P16473 whole entry, looked up): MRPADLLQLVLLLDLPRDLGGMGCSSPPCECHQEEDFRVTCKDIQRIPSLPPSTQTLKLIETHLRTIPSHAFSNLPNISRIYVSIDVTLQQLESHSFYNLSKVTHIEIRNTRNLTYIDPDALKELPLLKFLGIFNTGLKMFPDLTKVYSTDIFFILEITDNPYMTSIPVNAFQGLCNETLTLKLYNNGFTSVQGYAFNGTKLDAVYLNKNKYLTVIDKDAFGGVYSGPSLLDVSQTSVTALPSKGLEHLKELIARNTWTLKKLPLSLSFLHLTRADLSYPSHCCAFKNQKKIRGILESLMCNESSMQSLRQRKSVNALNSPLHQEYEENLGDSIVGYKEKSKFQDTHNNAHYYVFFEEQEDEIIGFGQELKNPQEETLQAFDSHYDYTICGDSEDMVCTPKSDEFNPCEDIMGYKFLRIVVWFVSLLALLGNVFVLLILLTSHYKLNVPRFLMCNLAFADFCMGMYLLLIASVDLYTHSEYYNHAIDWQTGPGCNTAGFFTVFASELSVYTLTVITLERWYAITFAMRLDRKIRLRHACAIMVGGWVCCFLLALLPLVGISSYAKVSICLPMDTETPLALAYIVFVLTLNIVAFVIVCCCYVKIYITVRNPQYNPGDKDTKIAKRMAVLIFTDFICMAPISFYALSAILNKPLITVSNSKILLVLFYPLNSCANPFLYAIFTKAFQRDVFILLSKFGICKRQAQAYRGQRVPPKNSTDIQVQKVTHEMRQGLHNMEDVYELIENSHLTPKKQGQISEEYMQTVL
Chain of Progesterone receptor (Homo sapiens) (P06401 whole entry, looked up): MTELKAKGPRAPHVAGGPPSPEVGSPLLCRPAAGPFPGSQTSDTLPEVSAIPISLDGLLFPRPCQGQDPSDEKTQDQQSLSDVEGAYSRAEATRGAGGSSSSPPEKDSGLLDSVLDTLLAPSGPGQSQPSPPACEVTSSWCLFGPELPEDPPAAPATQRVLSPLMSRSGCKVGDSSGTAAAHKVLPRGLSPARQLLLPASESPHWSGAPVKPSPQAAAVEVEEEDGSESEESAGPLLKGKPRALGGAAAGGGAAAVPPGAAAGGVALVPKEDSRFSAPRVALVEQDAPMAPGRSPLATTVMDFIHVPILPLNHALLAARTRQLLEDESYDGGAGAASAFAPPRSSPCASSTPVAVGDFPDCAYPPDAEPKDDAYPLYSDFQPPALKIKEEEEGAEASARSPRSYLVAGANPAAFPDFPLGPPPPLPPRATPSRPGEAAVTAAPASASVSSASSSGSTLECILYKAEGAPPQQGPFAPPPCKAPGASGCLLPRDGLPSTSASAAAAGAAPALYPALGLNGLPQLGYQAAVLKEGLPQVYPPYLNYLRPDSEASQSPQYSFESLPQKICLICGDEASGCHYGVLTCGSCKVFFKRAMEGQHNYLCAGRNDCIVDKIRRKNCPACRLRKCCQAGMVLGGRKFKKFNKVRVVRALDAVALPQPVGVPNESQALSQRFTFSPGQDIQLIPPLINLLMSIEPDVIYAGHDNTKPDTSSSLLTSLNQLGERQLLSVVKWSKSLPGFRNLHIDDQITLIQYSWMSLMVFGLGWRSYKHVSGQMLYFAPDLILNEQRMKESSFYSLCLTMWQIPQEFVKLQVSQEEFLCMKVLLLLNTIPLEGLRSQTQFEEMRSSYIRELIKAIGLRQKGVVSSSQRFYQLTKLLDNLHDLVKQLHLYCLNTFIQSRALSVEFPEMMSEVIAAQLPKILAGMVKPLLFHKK
Chain of Estrogen receptor beta (Homo sapiens) (Q92731 whole entry, looked up): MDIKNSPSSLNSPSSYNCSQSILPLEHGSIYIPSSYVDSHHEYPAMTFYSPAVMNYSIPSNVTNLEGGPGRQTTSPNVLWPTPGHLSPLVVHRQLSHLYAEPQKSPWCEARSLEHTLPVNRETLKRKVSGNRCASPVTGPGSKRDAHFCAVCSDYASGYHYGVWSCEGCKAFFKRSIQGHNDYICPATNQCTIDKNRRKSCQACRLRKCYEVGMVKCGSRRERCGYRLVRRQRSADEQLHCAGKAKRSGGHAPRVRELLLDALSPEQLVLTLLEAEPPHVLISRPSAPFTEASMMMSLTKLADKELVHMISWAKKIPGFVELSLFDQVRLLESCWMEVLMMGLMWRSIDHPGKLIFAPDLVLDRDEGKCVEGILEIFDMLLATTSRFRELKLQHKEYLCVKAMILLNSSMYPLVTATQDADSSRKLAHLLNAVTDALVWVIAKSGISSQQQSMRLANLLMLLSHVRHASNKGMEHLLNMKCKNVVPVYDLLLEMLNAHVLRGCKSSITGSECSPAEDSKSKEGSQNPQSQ
Chain of Estrogen receptor (Homo sapiens) (P03372 whole entry, looked up): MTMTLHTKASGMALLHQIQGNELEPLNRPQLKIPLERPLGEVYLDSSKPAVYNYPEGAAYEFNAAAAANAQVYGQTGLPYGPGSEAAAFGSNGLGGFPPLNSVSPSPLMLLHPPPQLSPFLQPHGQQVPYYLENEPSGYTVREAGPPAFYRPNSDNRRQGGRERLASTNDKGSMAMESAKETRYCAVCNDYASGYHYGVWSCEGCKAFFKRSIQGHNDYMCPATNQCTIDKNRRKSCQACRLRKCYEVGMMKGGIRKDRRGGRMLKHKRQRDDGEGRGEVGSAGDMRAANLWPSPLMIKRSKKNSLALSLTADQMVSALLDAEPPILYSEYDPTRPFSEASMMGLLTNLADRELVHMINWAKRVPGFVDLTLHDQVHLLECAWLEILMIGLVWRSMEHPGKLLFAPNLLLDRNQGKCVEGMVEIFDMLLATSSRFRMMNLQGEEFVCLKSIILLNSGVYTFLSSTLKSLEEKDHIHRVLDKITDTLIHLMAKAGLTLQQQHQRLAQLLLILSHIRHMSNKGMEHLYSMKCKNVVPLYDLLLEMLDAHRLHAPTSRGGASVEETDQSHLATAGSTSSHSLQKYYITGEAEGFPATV
Chain of Androgen receptor (Homo sapiens) (P10275 whole entry, looked up): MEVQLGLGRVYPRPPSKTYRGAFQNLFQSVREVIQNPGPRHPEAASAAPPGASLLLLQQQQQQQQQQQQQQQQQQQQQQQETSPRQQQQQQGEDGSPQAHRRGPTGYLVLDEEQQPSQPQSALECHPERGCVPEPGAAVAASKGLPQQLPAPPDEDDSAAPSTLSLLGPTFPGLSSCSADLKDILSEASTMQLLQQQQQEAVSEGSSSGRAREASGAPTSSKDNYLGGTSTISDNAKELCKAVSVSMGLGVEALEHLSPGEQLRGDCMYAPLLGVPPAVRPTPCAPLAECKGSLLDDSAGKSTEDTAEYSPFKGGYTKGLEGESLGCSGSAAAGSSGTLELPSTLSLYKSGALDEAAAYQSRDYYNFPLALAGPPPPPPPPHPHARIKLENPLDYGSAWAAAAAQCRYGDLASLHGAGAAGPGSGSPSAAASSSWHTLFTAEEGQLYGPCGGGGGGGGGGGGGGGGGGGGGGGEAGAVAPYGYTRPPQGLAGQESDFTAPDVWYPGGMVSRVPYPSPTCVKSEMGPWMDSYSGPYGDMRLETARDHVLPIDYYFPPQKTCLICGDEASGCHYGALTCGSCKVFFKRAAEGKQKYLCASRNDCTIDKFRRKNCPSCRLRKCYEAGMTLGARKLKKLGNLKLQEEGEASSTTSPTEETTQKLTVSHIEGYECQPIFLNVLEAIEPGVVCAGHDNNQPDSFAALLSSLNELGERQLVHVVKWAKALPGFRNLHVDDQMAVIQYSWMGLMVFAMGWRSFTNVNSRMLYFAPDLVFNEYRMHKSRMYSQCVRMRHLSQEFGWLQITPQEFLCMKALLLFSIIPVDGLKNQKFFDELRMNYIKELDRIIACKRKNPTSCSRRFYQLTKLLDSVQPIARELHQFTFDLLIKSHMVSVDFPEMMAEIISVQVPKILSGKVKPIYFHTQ

COC(=O)Nc1ccc(Cl)c(Cl)c1
active: [10] 30.5 µM
not listed: [17] | [18] | [19] | [20]
inactive: all other assays above

CC(=O)c1ccccc1[N+](=O)[O-]
not listed: [4] | [10] | [20]
inactive: all other assays above

CCC1C(=O)OCC1Cc1cncn1C (configuration not stated)
not listed: [1] | [2] | [3] | [4] | [13] | [19]
inactive: all other assays above

COc1cc2c(cc1OC)-c1cc3ccc(OC)c(OC)c3c[n+]1CC2
inactive: [20] | [17] | [5] | [9] | [10] | [12] | [13] | [15] | [16]
active: [8] 61.7 µM
